Most compounds without a hit are left out; they make up all but 2.4% or so of the library.
Cruzain inh Det – qHTS Assay for Promiscuous and Specific Inhibitors of Cruzain (with detergent). Cruzipain (Trypanosoma cruzi), P25779. purified cruzain, Z-FR-AMC fluorescence, 0.01% Triton. Potency, µM, hits mostly inhibitors. 0.43% of 200,000 active. AID 1478, 2009; note: nearly all actives have a fitted effect of over 40% in size
Target sequence (P25779 123-467 limits assumed): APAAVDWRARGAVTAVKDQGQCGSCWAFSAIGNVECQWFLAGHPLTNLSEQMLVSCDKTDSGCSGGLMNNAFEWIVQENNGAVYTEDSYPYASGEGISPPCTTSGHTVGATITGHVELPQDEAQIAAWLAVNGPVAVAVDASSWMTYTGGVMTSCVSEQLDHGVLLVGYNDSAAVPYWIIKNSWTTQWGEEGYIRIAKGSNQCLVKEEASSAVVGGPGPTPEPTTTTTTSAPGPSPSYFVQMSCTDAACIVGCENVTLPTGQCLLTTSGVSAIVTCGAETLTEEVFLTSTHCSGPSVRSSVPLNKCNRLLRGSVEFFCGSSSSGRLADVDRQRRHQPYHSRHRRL
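Cruzain (1.5 nM) preincubated 15 min at RT with compound in 100 mM sodium acetate pH 5.5, 5 mM DTT, 0.01% Triton X-100. Reaction started with 2 uM Z-FR-AMC; AMC fluorescence (ex 360/em 450 nm) change over 60 s gave rate.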
Cruzain inh noDet – qHTS Assay for Promiscuous and Specific Inhibitors of Cruzain (without detergent) | Cruzipain (Trypanosoma cruzi), P25779 | purified cruzain, Z-FR-AMC fluorescence, no detergent | Potency, µM, most hits filed as inhibitors | 2.3% of 200,000 active | AID 1476, 2009; note: nearly all actives have a fitted effect of over 40% in size
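Detergent-free condition (0.00005% Triton X-100) in acetate buffer pH 5.5 with DTT. 1.5 nM enzyme and compound were pre-mixed 15 min, then 2 uM Z-FR-AMC substrate added; reaction progress from fluorescence change between first and third reads (60 s).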
Hits are given with their value; n = inactive; u = inconclusive. Calls come from the whole dose curve; as a rule, active = well fitted curve in the direction sought with a large enough effect; inconclusive = small, poorly fitted or top-dose-only effect, or another doubt; inactive = no such curve, though single readings can be large; an effect the other way counts as inactive or inconclusive.

SMILES	Cruzain inh Det	Cruzain inh noDet
COc1cccc(C(=O)/C=C/c2ccc(N3CCCCC3)c([N+](=O)[O-])c2)c1	n	n
Cc1cc(C)n(Cc2ccc(Cl)cc2Cl)c(=O)c1S(=O)(=O)c1ccccc1	n	n
Cc1nc(SCc2nc3ccccc3[nH]2)c2oc3ccccc3c2n1	u	15.8µM
Cc1ccc2ncc3c(-c4ccc(F)cc4)nn(CC(=O)Nc4ccccc4C)c3c2c1	n	n
Cc1nc(N)sc1-c1csc(Nc2ccccc2)n1	25µM	13µM
CCN1c2ccccc2-c2nc(SCC(=O)Nc3ccc(C)c(Cl)c3)ncc2S1(=O)=O	n	u
Cc1ccc(-c2nnn(CC(=O)N3CCN(c4nc5ccccc5s4)CC3)n2)cc1	n	10µM
O=C(Nc1cnn(Cc2ccc(Cl)cc2Cl)c1)c1noc2c1CCc1ccccc1-2	n	7.9µM
COC(=O)c1ccc(-c2csc(NC(=O)c3ccc(S(=O)(=O)N4CCc5ccccc5C4)cc3)n2)cc1	n	6.31µM
O=C(Nc1nc2ccc(SC(F)F)cc2s1)c1ccc(NS(=O)(=O)c2ccc(F)c(F)c2)cc1	n	32µM
CC(=O)c1c(C)[nH]c(C(=O)Nc2nc(-c3ccc(-c4ccccc4)cc3)cs2)c1C	n	10µM
CCc1nc2ccc(C(=O)NCCc3ccc(OC)c(OC)c3)cc2nc1CC	n	n
O=C(CSc1nnc(-c2ccc(F)cc2)c2ccccc12)Nc1c(F)cccc1F	n	16µM
CCOC(=O)c1c(NC(=O)C(=O)N/N=C/c2ccccc2O)sc2c1CCCCC2	n	7.9µM
COc1cccc(Nc2sc(C(=O)c3ccc4c(c3)OCO4)c(N)c2S(=O)(=O)c2ccccc2)c1	n	7.9µM
CCc1ccc(NC(=O)CSc2nc3ccccc3nc2Cc2ccccc2OC)cc1	n	n
CN(C)c1ccc(/C=N/N=C2/NC(=O)/C(=C/c3ccc([N+](=O)[O-])cc3)S2)cc1	n	6.31µM
COc1ccc(-c2cc3ccccc3oc2=O)cc1NC(=O)c1ccc([N+](=O)[O-])o1	n	n
COc1ccc(CN(Cc2ccco2)c2cnc(S(C)(=O)=O)nc2C(=O)Nc2ccc(C)c(C)c2)cc1	n	20µM
O=C(CN1C(=O)c2ccccc2S1(=O)=O)c1ccccc1	n	n
Cn1c(=O)cnc2cnc(Oc3ccccc3)nc21	n	n
COc1cc(OC)c2c(-c3cccc(-c4ccc(O)cc4)c3)cc(=O)oc2c1	n	u
Cc1nn(-c2ccccc2)c(C)c1/C=N/NC(=O)CSc1nnc(SCc2cccc3ccccc23)s1	n	4µM
COc1cc(OC)c2c(-c3cccc(-c4ccc(CO)cc4)c3)cc(=O)oc2c1	n	n
O=C(NCc1cccc(Cl)c1)c1ccc2nc(N3CCCCC3)sc2c1	n	n
SMILES	Cruzain inh Det	Cruzain inh noDet
O=C(Cn1c(SCC(=O)Nc2ccc(F)cc2)nc2ccccc21)NCc1ccc(Cl)cc1	n	u
COc1cccc(NC(=S)/C(=C(\[O-])c2ccc(C)c([N+](=O)[O-])c2)[n+]2ccccc2)c1	n	25.1µM
O=C(COC(=O)c1cccc(S(=O)(=O)N2CCc3ccccc32)c1)Nc1ncc(Cl)cc1Cl	n	u
C=CCc1ccccc1OCCSc1nc(-c2ccc(C(C)(C)C)cc2)nc2cc(=O)[nH]n12	n	4µM
CS(=O)(=O)c1ccc2nc(NC(=O)Nc3ccc(Cl)c(Cl)c3)sc2c1	n	10µM
CCOc1ccc(S(=O)(=O)NCC(c2ccco2)S(=O)(=O)c2ccc(F)cc2)cc1 (configuration not stated)	n	n
CCN(Cc1ccccc1)c1ncnc2c1cnn2-c1ccc(F)cc1	n	n
O=c1c2ccccc2[nH]c(=S)n1CCc1ccccc1	n	u
COc1ccc(N2C(=O)CSC23CCC(C(C)(C)C)CC3)cc1 (configuration not stated)	n	u
c1ccc(CCNc2nc3ccccc3n3nnnc23)cc1	n	13µM
O=c1c(-c2cccs2)nc2cnc(Oc3ccccc3)nc2n1Cc1cccs1	n	u
COc1ccc(CNC(=O)/C(C#N)=C2\N=C(NC(=O)c3cccs3)c3ccccc32)cc1	n	25µM
NS(=O)(=O)c1ccc(CCNC(=O)c2ccc3nc(CCc4ccccc4)oc3c2)cc1	n	n
Cc1ccc(S(=O)(=O)Oc2ccccc2/C=N/NC(N)=S)cc1	7.1µM	u
COc1ccccc1N1CCN(Cc2ccc(O)c3ncccc23)CC1	n	n
COc1ccc(C(C(=O)Nc2ccc(C(C)C)cc2)N(C)C(=O)Cc2cccs2)cc1 (configuration not stated)	n	n
CCOc1ccc(-c2nc(SCC(=O)Nc3ccc(C)c(C)c3)n3[nH]c(=O)cc3n2)cc1	n	n
NC(C(=O)O)C(O)C(=O)O (configuration not stated)	n	n
Nc1nc(SCC(=O)Nc2ccc3c(c2)CCC3)n[nH]1	n	n
Cc1ccc(-c2cc(NC(=O)COc3ccc(Cl)cc3C)on2)cc1	n	10µM
COc1ccc(-c2[nH]nc3c2C(c2ccccc2OC(=O)N2CCOCC2)C(C#N)=C(N)O3)cc1 (configuration not stated)	n	u
Cc1ccc(-c2cnc(C3CC3)o2)cc1S(=O)(=O)Nc1ccc(F)cc1Cl	n	n
Cc1ccc(-n2c(C)cc(/C=N/Nc3ccc([N+](=O)[O-])cn3)c2C)cc1	n	7.9µM
Cc1ccc(S(=O)(=O)C(CNC(=O)COc2ccc(Cl)cc2)c2ccco2)cc1 (configuration not stated)	n	n
COc1cccc(Nc2nc3ccc(C)cc3nc2-n2nc(C)cc2C)c1	n	n
SMILES	Cruzain inh Det	Cruzain inh noDet
CCCOc1ccc(-c2nc(C#N)c(N3CCN(C)CC3)o2)cc1	n	n
COC(=O)c1cc(-c2ccccc2)sc1NC(=O)CN1C(=O)c2ccccc2C1=O	n	25µM
COc1ccc(Nc2oc(-c3ccc(COc4ccc(OC)cc4)o3)nc2C#N)cc1	n	n
COc1ccccc1OCCSc1nc(-c2ccc(C(C)(C)C)cc2)nc2cc(=O)[nH]n12	n	n
CCc1ccc(NCc2cc3cc4c(cc3n(CC(=O)Nc3ccc(C)cc3)c2=O)OCO4)cc1	n	n
O=C(Cc1ccccc1)Nc1ccc(NC(=O)c2cccc(Cl)c2)cc1	n	25µM
CC(=O)c1cccc(NC(=O)C2CCCN(c3nnc(-n4cccc4)s3)C2)c1 (configuration not stated)	n	n
CCOC(=O)C1=NN(c2ccc(OC)cc2)C(c2ccccc2)CC1=O (configuration not stated)	n	n
CC1(C)Oc2ccc(/C=C/C(=O)N3CCOCC3)c(O)c2C(N2CCOCC2)C1O (configuration not stated)	n	n
Nc1nc(-c2ccco2)c(-c2ccco2)s1	n	n
CCC(=O)Nc1cccc(NC(=O)c2ccc(C)c([N+](=O)[O-])c2)c1	n	n

Screening results (PubChem BioAssay)
